Measurements taken from PubChem BioAssay.
Results filed as inconclusive are left out. Active and inactive are the calls of the source. Unless noted, the rule behind the calls is not given here.

Columns and labels:
[1] = tested on: Aerobactin synthetase IucA (Klebsiella pneumoniae); assay: inhibition of K. pneumoniae IucA enzyme – biochemical, Tocris library, absorbance (AID 1345561); details: purified IucA enzyme assay, absorbance (OD) read-out; stronger effect = lower value;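 tested at 8 µM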;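 note: 100% = enzyme without compound and 0% = no enzyme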
[2] = viability loss in pontine glioma line – cell-based, SU-DIPG-XVII, MIPE5.0, CellTiter-Glo, qHTS, dose response (AID 1347060; cut-off not given, nearly all actives have AC50 up to about 26 µM;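 for AC50: cells exposed to compound for 48 hours before viability readout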); details: CellTiter-Glo ATP luminescence
[3] = viability loss in pontine glioma line – cell-based, SU-DIPG-XIII, MIPE4.0, CellTiter-Glo, qHTS, dose response (AID 1347061; cut-off not given, nearly all actives have AC50 up to about 37 µM;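 note: cells exposed to compound for 48 hours before readout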); details: CellTiter-Glo ATP luminescence
[4] = viability loss in pontine glioma line – cell-based, JHH-DIPG-1, MIPE4.0, CellTiter-Glo, qHTS, dose response (AID 1347062; cut-off not given, nearly all actives have AC50 up to about 27 µM;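 for AC50: cells exposed to compound for two days before readout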); details: JHH-DIPG-1 viability, CellTiter-Glo ATP luminescence
[5] = viability loss in pontine glioma line – cell-based, SU-DIPG-XIII, MIPE5.0, CellTiter-Glo, qHTS, dose response (AID 1347064; cut-off not given, nearly all actives have AC50 up to about 23 µM;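 for AC50: cells exposed to compound for 48 hours before the viability read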); details: CellTiter-Glo ATP luminescence
[6] = growth inhibition of DIPG cells – cell-based, MIPE4.0 library, CellTiter-Glo luminescence, qHTS (AID 1347066; cut-off not given, nearly all actives have AC50 up to about 30 µM;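 note: cells exposed to compound for 48 hours before readout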); details: SU-DIPG-VI viability, CellTiter-Glo ATP luminescence
[7] = JHH-DIPG-1 glioma cell viability, MIPE5.0 library, CellTiter-Glo luminescence, qHTS (AID 1347067; cut-off not given, nearly all actives have AC50 up to about 26 µM;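 note: cells exposed to compound for 48 hours before readout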); details: JHH-DIPG-1 glioma viability, CellTiter-Glo ATP luminescence
[8] = growth inhibition of DIPG cells – cell-based, MIPE5.0 library, qHTS (AID 1347068; cut-off not given, nearly all actives have IC50 up to about 30 µM;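 for IC50: cells exposed to compound for 48 hours before viability readout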); details: SU-DIPG-XXV viability
[9] = target: NAD(+) hydrolase SARM1 (Homo sapiens) (UniProt Q6SZW1); assay: blocking NAD cleavage by SARM1 SAM-TIR – cell lysate, NAD-Glo luminescence (AID 1508614;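 active = compound whose remaining NAD level is above about 45 nM, limit read from the data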;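 note: higher remaining NAD means stronger inhibition of SARM1 NADase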); details: SAM-TIR HEK293T lysate NADase, at 1 µM, stronger effect = higher value
Sequence of NAD(+) hydrolase SARM1 (Homo sapiens) (Q6SZW1 whole entry, looked up): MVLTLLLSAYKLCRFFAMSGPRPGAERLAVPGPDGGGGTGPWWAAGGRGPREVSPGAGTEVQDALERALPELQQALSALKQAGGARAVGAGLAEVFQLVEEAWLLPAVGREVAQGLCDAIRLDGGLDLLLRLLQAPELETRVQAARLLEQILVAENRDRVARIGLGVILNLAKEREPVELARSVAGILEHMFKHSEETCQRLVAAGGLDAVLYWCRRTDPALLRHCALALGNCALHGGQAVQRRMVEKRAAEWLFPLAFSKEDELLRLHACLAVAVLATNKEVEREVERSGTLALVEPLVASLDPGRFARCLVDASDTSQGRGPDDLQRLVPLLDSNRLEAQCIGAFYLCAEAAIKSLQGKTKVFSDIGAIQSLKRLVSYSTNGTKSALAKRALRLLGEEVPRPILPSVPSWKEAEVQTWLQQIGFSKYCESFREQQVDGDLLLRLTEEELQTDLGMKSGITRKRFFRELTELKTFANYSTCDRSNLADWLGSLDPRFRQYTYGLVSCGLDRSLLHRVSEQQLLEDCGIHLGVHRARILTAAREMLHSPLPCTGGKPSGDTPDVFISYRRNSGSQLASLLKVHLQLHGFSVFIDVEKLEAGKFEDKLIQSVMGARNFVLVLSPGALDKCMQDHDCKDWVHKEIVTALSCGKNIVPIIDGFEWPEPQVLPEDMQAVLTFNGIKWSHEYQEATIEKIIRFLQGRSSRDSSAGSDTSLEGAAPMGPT

[10] = viability loss in pontine glioma line – cell-based, SU-DIPG-IV, MIPE4.0, CellTiter-Glo, qHTS, dose response (AID 1347063; cut-off not given, nearly all actives have AC50 up to about 30 µM;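 note: compound exposure lasted 48 hours before the viability readout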); details: CellTiter-Glo ATP luminescence
[11] = target: ATP-dependent translocase ABCB1 (Homo sapiens) (UniProt P08183); assay: P-glycoprotein substrate transport blockade – cell-based (AID 377; in the data active = fluorescence slope change above about 50%); details: MDR1-expressing cells, fluorescent substrate accumulation slope; stronger effect = higher value; concentration not given here
Sequence of ATP-dependent translocase ABCB1 (Homo sapiens) (P08183 whole entry, looked up): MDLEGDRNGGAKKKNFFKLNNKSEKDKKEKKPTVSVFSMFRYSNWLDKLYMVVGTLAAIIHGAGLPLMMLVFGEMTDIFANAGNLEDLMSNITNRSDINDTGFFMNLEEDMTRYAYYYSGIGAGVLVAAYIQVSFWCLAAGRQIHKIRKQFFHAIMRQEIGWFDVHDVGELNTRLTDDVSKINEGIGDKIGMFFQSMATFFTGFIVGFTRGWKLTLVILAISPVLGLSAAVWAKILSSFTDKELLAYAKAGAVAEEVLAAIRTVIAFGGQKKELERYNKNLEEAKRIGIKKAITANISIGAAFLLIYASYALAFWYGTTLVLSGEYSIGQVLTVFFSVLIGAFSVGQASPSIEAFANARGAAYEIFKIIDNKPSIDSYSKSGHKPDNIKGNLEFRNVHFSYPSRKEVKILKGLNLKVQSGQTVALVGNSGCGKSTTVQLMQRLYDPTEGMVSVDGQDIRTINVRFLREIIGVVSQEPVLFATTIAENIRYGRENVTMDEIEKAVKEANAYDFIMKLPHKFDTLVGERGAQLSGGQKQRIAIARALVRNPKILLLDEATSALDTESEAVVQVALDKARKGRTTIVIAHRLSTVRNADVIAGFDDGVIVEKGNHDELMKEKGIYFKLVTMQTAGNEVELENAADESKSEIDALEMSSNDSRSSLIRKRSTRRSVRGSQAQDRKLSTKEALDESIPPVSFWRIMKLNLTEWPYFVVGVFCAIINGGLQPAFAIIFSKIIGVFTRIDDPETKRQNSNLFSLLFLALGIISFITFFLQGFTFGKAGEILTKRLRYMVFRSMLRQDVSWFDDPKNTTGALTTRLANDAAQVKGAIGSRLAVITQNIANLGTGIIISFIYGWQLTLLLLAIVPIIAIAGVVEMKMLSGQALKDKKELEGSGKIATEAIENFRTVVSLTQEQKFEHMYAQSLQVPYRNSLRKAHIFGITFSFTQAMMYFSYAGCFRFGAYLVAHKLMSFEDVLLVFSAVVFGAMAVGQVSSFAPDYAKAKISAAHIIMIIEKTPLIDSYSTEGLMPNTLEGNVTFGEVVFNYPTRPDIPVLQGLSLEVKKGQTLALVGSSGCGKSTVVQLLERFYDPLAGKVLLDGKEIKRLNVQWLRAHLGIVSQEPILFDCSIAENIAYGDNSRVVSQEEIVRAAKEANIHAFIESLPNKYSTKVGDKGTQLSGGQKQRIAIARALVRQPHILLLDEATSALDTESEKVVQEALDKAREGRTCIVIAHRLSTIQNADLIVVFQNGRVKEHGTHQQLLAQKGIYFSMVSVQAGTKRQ

[12] = compounds altering viability of human ES cells (AID 493140); details: human embryonic stem cell survival screen; stronger effect = higher value;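 note: cells exposed to compounds for four days before counting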
[13] = growth inhibition, single agent or in combination, cell-based, chromothripsis tumors, cisplatin or BGB combos (AID 1671449; in the data active = inhibition above about 80%;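 note: cells exposed for 96 hours; 0% = vehicle DMSO and 100% = killing by high DMSO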); details: LFS_MB_P medulloblastoma cells
[14] = growth inhibition, single agent and combos, cell-based, chromothripsis tumors, cisplatin or BGB combos (AID 1671450; in the data active = inhibition above about 80%;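 note: cells exposed to compound for four days; 0% = vehicle DMSO and 100% = cell killing by high DMSO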); details: HDN33 neuroblastoma cells, stronger effect = higher value
[15] = growth inhibition, single agents and combos, ICB984, cell-based, cisplatin or BGB combos, synergistic combos for chromothripsis tumors (AID 1671451); details: ICB984 medulloblastoma cells, drug combinations, stronger effect = higher value;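 note: cells exposed for 96 hours before readout; 0% = vehicle DMSO and 100% = killing by high DMSO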
[16] = growth inhibition, single agents and combos, HTB85, cell-based, BGB or cisplatin IC20 combos, synergistic combos for chromothripsis tumors (AID 1671453; in the data active = inhibition above about 80%;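 note: cells exposed for 96 hours before readout; 0% = vehicle DMSO and 100% = high DMSO killing control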); details: HTB85 osteosarcoma cells, drug combinations, stronger effect = higher value
[17] = growth inhibition, MDA-MB-436, cell-based, BGB or cisplatin combos, synergistic combos for chromothripsis tumors (AID 1671458); details: MDA-MB-436 breast carcinoma growth inhibition, drug combinations, stronger effect = higher value;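 note: cells exposed for 96 hours; 0% = vehicle DMSO and 100% = killing by high DMSO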
[18] = BT084 cell growth, single and combined drugs, ICGC_MB145, cisplatin and BGB IC40 combos (AID 1671461; in the data active = inhibition above about 80%;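 note: cells exposed to drugs for 96 hours; 0% = vehicle DMSO and 100% = high DMSO full killing control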); details: BT084 medulloblastoma cells, drug combinations, stronger effect = higher value
[19] = RCMB18 cell growth, single agent and combined, cisplatin and BGB IC40 combos (AID 1671462; in the data active = inhibition above about 80%;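 note: cells exposed to compound for four days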); details: RCMB18 medulloblastoma cells, stronger effect = higher value
[20] = CRL1545 cell growth, single agent and combined, cisplatin and BGB IC20 combos (AID 1671464; in the data active = inhibition above about 80%;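 note: cells exposed to compound for 96 hours before readout; 0% = vehicle DMSO and 100% = high DMSO killing control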); details: CRL1545 osteosarcoma cells, stronger effect = higher value
[21] = measured here: with BGB IC20 combination, at 0.5 µM
[22] = measured here: with cisplatin IC20 combination, at 0.5 µM

With `CCCCOc1cc(CC2CNC(=O)N2)ccc1OC` (configuration not stated) the remaining activity [1] was 104% (inactive).

For `NCCc1cnc[nH]1`, the remaining activity [1] was 107% (inactive), the outcome [2] was “inactive” and the outcome [3] was “inactive”. The outcome [4] was “inactive”, the outcome [5] was “inactive” and the outcome [6] was “inactive”. For the same compound, the outcome [7] was “inactive”, the outcome [8] was “inactive” and the remaining NAD [9] was 10 nM (inactive).

With `O=c1cc(-c2ccccc2)oc2cc(O)c(O)c(O)c12` the remaining activity [1] was 119% (inactive), the outcome [3] was “inactive” and the outcome [10] was “inactive”.

For `CN1C[C@H](C(=O)N[C@]2(C)O[C@@]3(O)[C@@H]4CCCN4C(=O)[C@H](Cc4ccccc4)N3C2=O)C[C@@H]2c3cccc4[nH]cc(c34)C[C@H]21`, the fluorescence slope change [11] was 122% (active), the survival [12] was 19.1 (inactive) and the remaining activity [1] was 86.1% (inactive). The remaining NAD [9] was 10 nM (inactive).

For `COc1c(C)c2c(c(O)c1C/C=C(\C)CCC(=O)O)C(=O)OC2`, the survival [12] was 0.167 (inactive), the remaining activity [1] was 113% (inactive) and the AC50 [2] was 0.742 µM (active). The outcome [6] was “inactive” and the remaining NAD [9] was 10 nM (inactive).

With `CCCCCCCCCCCC1=C(O)C(=O)C=C(O)C1=O` the remaining activity [1] was 99.6% (inactive), the outcome [3] was “inactive” and the AC50 [10] was 0.0526 µM (active). The outcome [8] was “inactive”.

For `COc1cc(CNC(=O)CCCC/C=C/C(C)C)ccc1O`, the survival [12] was 2.67 (inactive), the remaining activity [1] was 122% (inactive) and the outcome [2] was “inactive”. For the same compound, the outcome [3] was “inactive”, the outcome [4] was “inactive” and the outcome [10] was “inactive”. For the same compound, the outcome [6] was “inactive”, the outcome [7] was “inactive” and the outcome [8] was “inactive”. The remaining NAD [9] was 10 nM (inactive).

In the case of `O=c1cc(-c2ccc(O)cc2)oc2cc(O)cc(O)c12`, the survival [12] is reported as 17.8 (inactive), the remaining activity [1] is reported as 107% (inactive) and the AC50 [2] is reported as 16.6 µM (active). The AC50 [4] was 2.35 µM (active), the AC50 [10] was 2.96 µM (active) and the AC50 [5] was 16.6 µM (active).

In the case of `O=C(O)c1cccnc1C(=O)O`, the remaining activity [1] is reported as 95.4% (inactive).

In the case of `CC/C(=C(\c1ccccc1)c1ccc(OCCN(C)C)cc1)c1ccccc1`, the fluorescence slope change [11] is reported as 142% (active), the survival [12] is reported as 6.5 (inactive) and the remaining activity [1] is reported as 79.2% (inactive). For the same compound, the AC50 [2] was 17.1 µM (active), the AC50 [10] was 26.4 µM (active) and the AC50 [5] was 13.5 µM (active). For the same compound, the AC50 [6] was 23.5 µM (active), the AC50 [7] was 21.5 µM (active) and the IC50 [8] was 17.1 µM (active). The remaining NAD [9] was 10 nM (inactive).

For `Cc1cc(O)c2c(c1)C(=O)c1cc(O)cc(O)c1C2=O`, the outcome [3] was “inactive”, the outcome [4] was “inactive” and the outcome [5] was “inactive”. For the same compound, the outcome [6] was “inactive”.

In the case of `CC[C@H]1OC(=O)[C@H](C)[C@@H](O[C@H]2C[C@@](C)(OC)[C@@H](O)[C@H](C)O2)[C@H](C)[C@@H](O[C@@H]2O[C@H](C)C[C@H](N(C)C)[C@H]2O)[C@](C)(O)C[C@@H](C)/C(=N\OCOCCOC)[C@H](C)[C@@H](O)[C@]1(C)O`, the outcome [3] is reported as “inactive”, the outcome [4] is reported as “inactive” and the outcome [10] is reported as “inactive”. The outcome [6] was “inactive” and the remaining NAD [9] was 10 nM (inactive).

For `CN1C2CCC1CC(OC(=O)C(CO)c1ccccc1)C2` (configuration not stated), the survival [12] was 7.25 (inactive), the outcome [3] was “inactive” and the outcome [4] was “inactive”. For the same compound, the outcome [5] was “inactive”, the outcome [6] was “inactive” and the outcome [8] was “inactive”.

In the case of `O=C(/C=C/c1ccc(O)cc1)c1ccc(O)cc1O`, the outcome [2] is reported as “inactive”.

With `O=c1c(O)c(-c2ccc(O)c(O)c2)oc2cc(O)ccc12` the AC50 [10] was 18.7 µM (active), the AC50 [6] was 29.6 µM (active) and the inhibition ([13]; at 0.5 µM, stronger effect = higher value) was -6.56% (inactive). The inhibition ([13]; measured here: combination with BGB IC20, at 0.005 µM) was -16.9%, the inhibition ([13]; measured here: combination with BGB IC40, at 0.005 µM) was 5.59% and the inhibition ([13]; measured here: combination with BGB IC40, at 0.05 µM) was 5.54%. It also gave an inhibition ([13]; measured here: combination with cisplatin, at 0.5 µM, stronger effect = higher value) of -17.1%, an inhibition ([13]; measured here: combination with cisplatin, at 5 µM, stronger effect = higher value) of 11% and an inhibition ([14]; BGB combo, at 5 µM) of -4.9%. For the same compound, the inhibition ([14]; at 0.5 µM) was 4.36% (inactive), the inhibition ([14]; cisplatin combo, at 5 µM) was 3.02% and the inhibition [14, 21] was -4.05%. The inhibition [14, 22] was 5.86%, the inhibition ([14]; single agent, at 5 µM) was -1.94% and the inhibition ([15]; BGB IC20 combo, at 0.005 µM) was -15.9%. The inhibition ([15]; BGB IC40 combo, at 0.005 µM) was -16.9%, the inhibition ([15]; BGB IC40 combo, at 0.05 µM) was -3.67% and the inhibition ([15]; at 0.5 µM) was -24.7% (inactive). It also gave an inhibition ([15]; cisplatin combo, at 0.05 µM) of -3.67%, an inhibition ([15]; cisplatin combo, at 0.5 µM) of -43.4% and an inhibition ([15]; cisplatin combo, at 5 µM) of -7.32%. For the same compound, the inhibition ([15]; measured here: 5 uM single agent, at 5 µM) was -7.82%, the inhibition ([16]; at 0.5 µM) was 3.31% (inactive) and the inhibition ([16]; measured here: with BGB IC20, at 0.5 µM) was -8.35%. It also gave an inhibition ([16]; measured here: with BGB IC20, at 5 µM) of 3.71%, an inhibition ([16]; measured here: with cisplatin IC20, at 0.5 µM) of 14.6% and an inhibition ([16]; measured here: with cisplatin IC20, at 5 µM) of 6.28%. For the same compound, the inhibition ([16]; single agent, at 5 µM) was 8.35%, the inhibition ([17]; at 0.5 µM) was -7.38% (inactive) and the inhibition ([17]; measured here: BGB combination, at 0.5 µM) was 5.2%. The inhibition ([17]; measured here: BGB combination, at 5 µM) was -2.65%, the inhibition ([17]; measured here: cisplatin combination, at 0.5 µM) was -24.9% and the inhibition ([17]; measured here: cisplatin combination, at 5 µM) was 5.5%. The inhibition ([18]; at 0.5 µM) was -4.39% (inactive), the inhibition ([18]; cisplatin combination, at 0.5 µM) was -0.071% and the inhibition ([18]; cisplatin combination, at 5 µM) was -26.8%. The inhibition ([18]; measured here: BGB IC40 combination 0.05 uM, at 0.05 µM) was 5.57%, the inhibition ([18]; single agent, at 5 µM) was -4.55% and the inhibition ([19]; at 0.5 µM) was -4.12% (inactive). For the same compound, the inhibition ([19]; cisplatin combo, at 5 µM) was 18.3%, the inhibition ([19]; measured here: BGB IC40 combination, at 0.05 µM) was 21.3% and the inhibition ([19]; measured here: combination with cisplatin, at 0.5 µM) was -7.15%. For the same compound, the inhibition ([19]; single agent, at 5 µM) was -9.89%, the inhibition ([20]; at 0.5 µM) was -3.43% (inactive) and the inhibition [20, 21] was -7.45%. For the same compound, the inhibition [20, 22] was -1.43%, the inhibition ([20]; single agent, at 0.05 µM) was 31.3% and the inhibition ([20]; single agent, at 5 µM) was 6.36%.
